Pf growth 48h: P. falciparum growth inhibition at 48 hours (one generation). P. falciparum luciferase growth in erythrocytes, 48 h. Potency, µM (series often up to 28.7 µM), usual class: inhibitors. 5.9% of 310,000 active. AID 504832
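First compound was added to culture medium, then infected red cells at 0.1% parasitemia and 2% hematocrit (final). After incubation at 37 C under 5% CO2, luciferase detection reagent was dispensed and light output recorded.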
AmpC inh detg: inhibitors of E. coli AmpC beta-lactamase with detergent. 0.041% of 370,000 active. AID 485294. P00811. Potency, µM (highest dose often 114 µM), actives largely listed as inhibitors. AmpC hydrolysis of nitrocefin, absorbance 480 nm, 0.01% Triton; further: nearly all actives have a fitted effect of over 25% in size
Target sequence (P00811 whole entry, looked up): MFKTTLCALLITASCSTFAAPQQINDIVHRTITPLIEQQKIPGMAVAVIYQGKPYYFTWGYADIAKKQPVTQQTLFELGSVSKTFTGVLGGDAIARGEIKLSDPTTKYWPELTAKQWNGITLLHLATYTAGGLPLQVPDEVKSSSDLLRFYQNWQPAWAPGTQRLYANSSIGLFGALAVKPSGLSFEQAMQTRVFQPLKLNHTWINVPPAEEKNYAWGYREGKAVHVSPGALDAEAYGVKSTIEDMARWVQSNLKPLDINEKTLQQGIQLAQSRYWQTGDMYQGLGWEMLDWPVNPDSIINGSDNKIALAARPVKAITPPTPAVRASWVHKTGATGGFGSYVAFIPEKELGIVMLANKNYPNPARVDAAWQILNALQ
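AmpC (5.3 nM in the dispensed reagent) in 20 mM phosphate pH 7.0 with 0.01% (detergent screen) or 0.0001% Triton X-100 was preincubated with compounds for 15 min at room temperature. Nitrocefin was then added from an 800 uM solution, and hydrolysis was followed at 480 nm.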
AmpC inh no detg: blocks E. coli AmpC beta-lactamase in detergent-free assay; P00811; AmpC nitrocefin hydrolysis, absorbance 480 nm, 0.0001% Triton; Potency, µM (top dose mostly 57.1 µM), hits mostly inhibitors; 0.52% of 330,000 active; further: nearly all actives have a fitted effect of over 20% in size
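20 mM phosphate pH 7.0 + 0.01% (detergent screen) or 0.0001% Triton X-100; 5.3 nM AmpC reagent; cpd preinc 15 min RT; nitrocefin (800 uM stock) to start; A480 q20 s × 4 min; Activity was normalised to no-enzyme and no-compound control wells.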
HCV inhibitor: HCV inhibition; 3.4% of 340,000 active; Potency, µM (series often up to 41.8 µM), actives largely listed as inhibitors; Huh7.5.1 HCVcc-Cre infection, luciferase reporter, 44 h
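1,000 cells/well; 4 h culture; + compound; + HCVcc-Cre (~0.5 moi); 44 h; luciferase substrate, RT 15 min; read 15 sec.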
AMA1 RON2 block: disrupts binding of P. falciparum AMA1 to RON2; Potency, µM (doses to about 58.2 µM), usual class: inhibitors; 0.2% of 360,000 active; AlphaScreen AMA1-biotinylated RON2 peptide binding; further: nearly all actives have a fitted effect of over 45% in size
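AMA1 (3D7) with his tag at 25 nM final met compounds first, then biotinylated RON2 peptide at 25 nM; detection used donor plus acceptor beads, 10 µg/mL apiece, read by AlphaScreen after 30 min at room temperature.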
Pf growth 96h: inhibits malaria parasite growth, 96 h; P. falciparum luciferase reporter growth, 96 h; Potency, µM (titrated, usually from 28.7 µM), usual class: inhibitors; 6.9% of 320,000 active
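P. falciparum expressing integrated firefly luciferase, in erythrocytes at 2% hematocrit, 0.05% parasitemia, incubated with compounds 96 h at 37 C, 5% CO2. Growth inhibition read as loss of luminescence; two-generation exposure targets delayed-death apicoplast inhibitors.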
Of the large screens only hits and unclear results are named; the others gave an inactive call. An excerpt weighted towards active compounds, which were near 11% of everything screened. The call rests on the fitted dose curve; in most records, active means well fitted curve in the direction sought with a large enough effect; inconclusive means small, poorly fitted or top-dose-only effect, or another doubt; inactive means no such curve, though single readings can be large; an effect the other way counts as inactive or inconclusive.

O=C(CCc1ccccc1)NCc1ccc2c(c1)OCO2	none
COc1ccc(/C=C/C(=O)NCc2cn(C)nc2C)cc1COc1ccc(Br)cc1	Pf growth 48h 3.7µM, HCV inhibitor inconclusive, Pf growth 96h inconclusive
Cc1cccn2c(=O)c3cc(C(=O)NC4CCCCC4C)n(C)c3nc12 (stereo not drawn)	none
CCOc1ccccc1-c1ccc(C(=O)NCc2ccccc2)o1	Pf growth 48h inconclusive, HCV inhibitor 14µM, Pf growth 96h 7.4µM
CC1CCN(C(=O)CSc2c3c(nc4ccc(Cl)cc24)CCCC3)CC1	none (no result: Pf growth 48h, AmpC inh no detg, HCV inhibitor, AMA1 RON2 block, Pf growth 96h)
CN(C)/C=N/c1ncc(C(=O)c2ccccc2)s1	none
COc1cc(C(=O)Oc2cc(C)cc(C)c2)cc(OC)c1OC	Pf growth 48h 14.7µM, AmpC inh detg inconclusive
CN(C)S(=O)(=O)c1ccc(N2CCCC2)c(C(=O)OCC(=O)N2CCN(c3ccccc3)CC2)c1	Pf growth 48h 15µM, AmpC inh detg inconclusive
CCc1ccccc1N(CC)C(=O)Cn1nc(Cc2ccncc2)c2ccccc2c1=O	none (no result: Pf growth 48h, AmpC inh no detg, HCV inhibitor, AMA1 RON2 block, Pf growth 96h)
COc1cccc(-c2nnn(CC(=O)NC3CCCC3)n2)c1OC	HCV inhibitor inconclusive, Pf growth 96h 9.3µM
Cc1ccc2c(c1)-c1cc(C)nn1C(c1cc(Br)ccc1O)N2 (stereo not drawn)	none (no result: Pf growth 48h, AmpC inh no detg, HCV inhibitor, AMA1 RON2 block, Pf growth 96h)
CCc1ccccc1NC1=NCC(=O)N1Cc1ccc2c(c1)OCO2	Pf growth 96h 4.1µM
Cc1cc(C)cc(N(CC(=O)NCCc2ccc(Cl)cc2)S(=O)(=O)c2c(C)noc2C)c1	none (no result: Pf growth 48h, AmpC inh no detg, HCV inhibitor, AMA1 RON2 block, Pf growth 96h)
CCOc1ccccc1NC(=O)CCSc1nc2n[nH]c(C)c2c(=N)n1-c1ccccc1Cl	Pf growth 48h 12µM, HCV inhibitor inconclusive
O=C(NCc1ccc2c(c1)OCO2)c1cc(-c2ccccn2)nc2ccccc12	AmpC inh detg inconclusive, HCV inhibitor 10µM, Pf growth 96h inconclusive
CCN(CC)S(=O)(=O)c1ccc(N2CCCC2)c(C(=O)OCC(=O)/C(C#N)=C(\C)N)c1	Pf growth 48h 9.3µM, HCV inhibitor inconclusive
CC1CC(NC(=O)c2cc3c(=O)n4ccccc4nc3n2C)CC(C)(C)C1 (stereo not drawn)	Pf growth 48h 12µM, HCV inhibitor inconclusive
Cc1cc(C)cc(C(=O)n2cnnc2N)c1	none (no result: Pf growth 96h)
COc1ccc(/C=C/C(=O)c2ccc(C(=O)/C=C/c3ccc(OC)c(OC)c3)cc2)cc1OC	Pf growth 48h inconclusive, HCV inhibitor 4.47µM, Pf growth 96h inconclusive
CCN=C1S/C(=C\c2cn(C(C)=O)nc2-c2ccccc2)C(=O)N1CC	HCV inhibitor 10µM
Cc1ccc(Cl)cc1NC(=O)C(C)n1nnc2sc3c(c2c1=O)CCCC3 (stereo not drawn)	none (no result: Pf growth 48h, AmpC inh no detg, HCV inhibitor, AMA1 RON2 block, Pf growth 96h)
O=C(CSc1nc2ccccc2n1Cc1ccccc1Cl)NCc1ccccc1	none (no result: Pf growth 48h, AmpC inh no detg, HCV inhibitor, AMA1 RON2 block, Pf growth 96h)
CCOc1ccccc1C(=O)Nc1cc(OC)ccc1OC	HCV inhibitor inconclusive, Pf growth 96h inconclusive
O=C(Nc1ccccc1O)c1cc(S(=O)(=O)N2CCCC2)ccc1Cl	none (no result: Pf growth 48h, AmpC inh no detg, HCV inhibitor, AMA1 RON2 block, Pf growth 96h)
CCCCNC(=O)CN1C(=O)c2cccnc2Sc2ccccc21	none (no result: Pf growth 48h, AmpC inh no detg, HCV inhibitor, AMA1 RON2 block, Pf growth 96h)
Cc1cc(C)cc(NC(=O)COC(=O)c2n[nH]c3ccccc23)c1	AmpC inh no detg 16µM, HCV inhibitor inconclusive
O=C(O)c1cc(O)c2c(c1)[C@@H]([C@H]1c3cc(C(=O)O)cc(O)c3C(=O)c3c(O[C@@H]4O[C@H](CO)[C@@H](O)[C@H](O)[C@H]4O)cccc31)c1cccc(OC3O[C@H](CO)[C@@H](O)[C@H](O)[C@H]3O)c1C2=O (stereo partly drawn)	Pf growth 48h inconclusive, AmpC inh detg inconclusive, AmpC inh no detg 1.41µM, AMA1 RON2 block inconclusive
COc1ccc(CNC(=O)C(C)n2c(=O)cc(C)c3c(C)nn(-c4ccccc4)c32)cc1 (stereo not drawn)	none (no result: Pf growth 48h, AmpC inh no detg, HCV inhibitor, AMA1 RON2 block, Pf growth 96h)
COc1ccc2c(c1)c1c(c(=O)n(-c3ccc(C)cc3)c(=O)n1CC(=O)c1ccc(Cl)cc1)n2C	none (no result: Pf growth 48h, AmpC inh no detg, HCV inhibitor, AMA1 RON2 block, Pf growth 96h)
CCc1cc(/C(Cc2ccccn2)=N\O)c(O)cc1O	HCV inhibitor 22.4µM (no result: Pf growth 48h)
Cc1ccccc1Cn1c(=O)n(CCC(=O)NCc2ccc3c(c2)OCO3)c(=O)c2ccccc21	AmpC inh detg inconclusive, Pf growth 96h 4.7µM (no result: Pf growth 48h)
Cn1c(CN2CCCCC2)nc2cc(NC(=O)c3cccc(Br)c3)ccc21	HCV inhibitor 5.6µM, Pf growth 96h 4.7µM (no result: Pf growth 48h)
CN(Cc1cn(-c2ccccc2)nc1-c1ccc2c(c1)OCO2)Cc1nccn1C	Pf growth 48h 12µM, HCV inhibitor inconclusive
COc1ccc(/C=C/C(=O)c2ccc3c(c2)OCO3)cc1OC	none
